A selection: hits, their analogues and other compounds. The true share with any hit is near 3.8%.
Nrf2 inh = blocks Nrf2 signaling; A549 ARE-Fluc reporter, luciferase luminescence, 18-24 h; AID 504444; Potency, µM (titrated, usually from 46 µM), for the others: at the highest dose activity change, negative = inhibition, actives largely listed as inhibitors; actives 2.1% (n = 360,000); also: % is scaled to controls: 0 for no effect and ±100 for the full control effect; nearly all actives have a fitted effect of over 60% in size
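Two sequential reads on A549 ARE_Fluc cells exposed to compound for 18-24 h: a CellTiter-Fluor fluorescence read for viability, then a luciferase luminescence read for Nrf2/ARE activity.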
S2 tox = viability counter-screen for ATXN expression inhibitors; S2 cells (HEK-293 line with an ATXN2-luciferase reporter) viability, CellTiter-Fluor protease fluorescence, 24 h; Potency, µM (doses to about 56.7 µM), hits mostly cytotoxic; actives 0.49% (n = 400,000); AID 651635; also: nearly all actives have a fitted effect of over 40% in size
TGFb inhibitor = blocks TGF-b signaling; actives 1.2% (n = 410,000); Potency, µM (highest dose often 46.1 µM), for inactives: at the highest dose activity, negative = inhibition, actives largely listed as inhibitors; HepG2 CAGA-GFP TGF-b/SMAD3 reporter, GFP fluorescence, 18 h; TGF-beta stimulated, 500 pg/mL final; AID 588855; also: % is scaled to controls: 0 for no effect and ±100 for the full control effect; nearly all actives have a fitted effect of over 65% in size
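HEPG2 CAGA-GFP reporter cells (1000/well, DMEM with 1% FBS) received compounds, then recombinant TGF-beta at 500 pg/mL final for 18 hours at 37 degrees C. Per-cell GFP summed per well was normalised to unstimulated and stimulated DMSO controls before curve fitting.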
ATXN2 expr inh = reduces ATXN2 reporter expression in HEK-293 cells; HEK-293 ATXN2-luciferase reporter, luminescence, 24 h; Potency, µM (series often up to 57 µM), without a hit: at the top dose activity change, negative = inhibition, usual class: inhibitors; actives 0.72% (n = 360,000); also: % is scaled to controls: 0 for no effect and ±100 for the full control effect; nearly all actives have a fitted effect of over 55% in size
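qHTS (up to 57 uM final) was run with 24 h compound exposure of reporter cells at 37 °C. Each well was multiplexed: SteadyGlo luminescence measured ATXN2-luciferase expression after a fluorogenic Gly-Phe-AFC viability readout (25 uM final).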
A549 tox = A549 cytotoxicity, counter-screen for Nrf2 inhibitors; AID 504648; A549 ARE-Fluc cells, CellTiter-Fluor viability, 18-24 h; actives 0.16% (n = 390,000); Potency, µM (titrated, usually from 46 µM), for the others: at the top dose activity change, negative = cytotoxicity, actives largely listed as inhibitors; also: % is scaled to controls: 0 for no effect and ±100 for the full control effect
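A549 ARE_Fluc cells in 5% FBS OPTI-MEM were exposed to compounds in concentration-response for 18-24 h at 37 deg C. Viability was read by CellTiter-Fluor fluorescence (Ex 405/Em 525) after 30 min, before the luciferase read.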
HepG2 tox-1 = counter-screen for TGF-b inhibitors: cytotoxicity in HepG2 cells | HepG2 CAGA-GFP viability, ATP luminescence, 18 h | Potency, µM (top dose mostly 46.1 µM), inactives show at the highest dose activity change, negative = cytotoxicity, usual class: cytotoxic | actives 0.76% (n = 410,000)
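CellTiter-Glo luminescence gave cytotoxicity after 18 hours at 37 degrees C. The cells were HepG2 CAGA-GFP in 1% FBS DMEM, stimulated with 500 pg/mL TGF-beta after compound addition. %Activity was normalised to no-cell wells (complete cell-killing) and DMSO (no toxicity), and curves were fitted and classified.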
TGFb CAGA inh = TGF-b pathway inhibition, cherry-pick retest; shares compounds with TGFb inhibitor; actives 63% (n = 1,600); Potency, µM (top dose mostly 46.1 µM), for the others: at the highest dose activity, negative = inhibition, actives largely listed as inhibitors; HepG2 CAGA-GFP TGF-b reporter, GFP fluorescence, 18 h; cells stimulated with TGF-beta, 500 pg/mL; also: % is scaled to controls: 0 for no effect and ±100 for the full control effect; nearly all actives have a fitted effect of over 65% in size
HepG2 tox-2 = toxic to HepG2 cells in TGF-b counterscreen; shares compounds with TGFb inhibitor; HepG2 CAGA-GFP viability, ATP luminescence, 18 h; cells stimulated with TGF-beta, 500 pg/mL; Potency, µM (series often up to 46.1 µM), inactives show at the top dose activity, negative = cytotoxicity, most hits filed as inhibitors; actives 27% (n = 1,600); AID 720535; also: % is scaled to controls: 0 for no effect and ±100 for the full control effect; nearly all actives have a fitted effect of over 70% in size
TGFb CCL64 inh = TGF-b inhibition, CCL64 orthogonal assay; actives 41% (n = 1,600); CCL64 CAGA-GFP reporter, TGF-b stimulated, GFP fluorescence, 18 h; shares compounds with TGFb inhibitor; Potency, µM (highest dose often 46.1 µM), for inactives: at the highest dose activity, negative = inhibition, usual class: inhibitors; also: nearly all actives have a fitted effect of over 65% in size
COP TGFb inh = validation of TGF-b inhibitors in HepG2 COP promoter reporter | shares compounds with TGFb inhibitor | HepG2 COP-GFP TGF-b reporter, GFP fluorescence, 18 h; cells stimulated by added recombinant TGF-beta | Potency, µM (series often up to 46.1 µM), for the others: at the highest dose activity, negative = inhibition, most hits filed as inhibitors | actives 3% (n = 1,600); also: nearly all actives have a fitted effect of over 70% in size
The depositor's hits bear a star; i = inactive; ? = inconclusive; . = not tested or not shown. Calls follow the shape of the dose curve; as a rule, active = well fitted curve in the direction sought with a large enough effect; inconclusive = small, poorly fitted or top-dose-only effect, or another doubt; inactive = no such curve, though single readings can be large; an effect the other way counts as inactive or inconclusive. Potency is read from the fitted curve at half-maximal effect.

SMILES	Nrf2 inh	S2 tox	TGFb inhibitor	ATXN2 expr inh	A549 tox	HepG2 tox-1	TGFb CAGA inh	HepG2 tox-2	TGFb CCL64 inh	COP TGFb inh
Cc1ccc(OCc2ccc(-c3nc(C#N)c(NCc4cccnc4)o3)o2)cc1	?	?	-27%	?	-23%	-24%	.	.	.	.
Cc1ccc(NC2=C(Cl)C(=O)c3ccccc3C2=O)cc1	23%	.	?	?	?	-6%	.	.	.	.
COc1ccc(CNC(=O)[C@@H]2CC=C[C@@H]3CCN(Cc4ccc(Cl)c(Cl)c4)C(=O)[C@@H]32)cc1	?	?	16µM*	?	-23%	-13%	21µM*	?	?	30%
COc1ccc(CNC(=O)[C@@H]2CCCN2C(=O)[C@@H]2Cc3ccccc3CN2C(=O)OC(C)(C)C)cc1	10%	i	11µM*	1%	-7%	-7%	13µM*	-17%	12%	-6%
CC(C)CC(NC(=O)c1cccs1)c1nnc(SCc2ccc(Cl)c(Cl)c2)n1C (centres undefined)	?	?	5.6µM*	-22%	-12%	-22%	18µM*	18µM*	?	3%
O=C(Nc1ccc(Cl)cc1)C1C2C=CC3(O2)C1C(=O)N(CCCN1CCCCC1)C3C(=O)NC1CCCCC1 (centres undefined)	9%	i	10%	-10%	-10%	-6%	.	.	.	.
Cc1cc(C)nc(SCC(=O)NC2CCCCC2C)n1 (centres undefined)	3%	i	14%	-11%	1%	4%	.	.	.	.
COc1ccc(CN(Cc2ccccc2)C(=O)c2ccc(NC(C)=O)cc2)cc1COc1ccc(NC(C)=O)cc1	?	.	.	.	-4%	.	.	.	.	.
COc1ccc(C(NC(=O)CN2C(=O)NC3(CCc4ccccc43)C2=O)c2ccccc2)cc1 (centres undefined)	5%	?	?	.	0%	-9%	?	-13%	-23%	-10%
COC(=O)C1CCN(C2CN(Cc3ccccc3)S(=O)(=O)C2)CC1 (centres undefined)	.	i	-5%	-3%	.	-26%	.	.	.	.
Cc1cccc(COCC(CC(C)C)N2CCN(C(=O)c3ccc(C(C)(C)C)cc3)CCC2=O)c1 (centres undefined)	23µM*	?	8.9µM*	?	?	-111%	?	?	?	?
COC(=O)C1(CC2CC(c3cccc(Br)c3)=NO2)CCN(C(=O)OC(C)(C)C)CC1 (centres undefined)	?	i	?	-23%	21%	-4%	23µM*	?	?	51%
Cc1c(NC(=O)/C=C/c2ccc(S(=O)(=O)N3CCOCC3)cc2)c(=O)n(-c2ccccc2)n1C	1%	i	-20%	-37%	11%	5%	.	.	.	.
Cc1ccsc1CN(C)CC(=O)Nc1ccccc1C(=O)NC1CC1	6%	i	-13%	-4%	0%	1%	.	.	.	.
CC(C)=CCC/C(C)=C/CNC(=O)C[C@H]1C[C@H](C(=O)N2CCCCC2)[C@@]2(C)c3[nH]c4cc(-c5ccco5)ccc4c3CCN2C1=O	?	?	?	?	?	-21%	.	.	.	.
COCCN=C1N[C@@H](c2ccc(Br)cc2)C(C(=O)OC)=C(C)N1Cc1ccccc1	6%	?	10µM*	?	6%	-73%	?	?	?	62%
Cc1nnc(-c2cccc(Br)c2)c2cn(-c3ccccc3)nc12	-14%	i	-1%	-6%	.	-17%	.	.	.	.
O=C(/C=C/c1ccc(Cl)cc1)c1ccc([N+](=O)[O-])o1	-20%	11µM*	3.5µM*	?	-17%	-57%	2.9µM*	7.3µM*	2.1µM*	6%
CCOC(=O)c1sc(NC(=O)Nc2ccc(Cl)cc2)cc1C	?	i	5.6µM*	?	?	-27%	?	?	16µM*	83%
O=C(Nc1ccc(S(=O)(=O)NC2=NCCCCC2)cc1)c1ccc([N+](=O)[O-])s1	-46%	i	7.1µM*	?	?	-105%	12µM*	?	21µM*	27%
COc1ccc(S(=O)(=O)n2nc(-c3ccc(Cl)cc3)cc2N)cc1	?	?	13µM*	-34%	-7%	-18%	?	?	?	32%
Cc1cccc(NS(=O)(=O)c2ccc(C)c(C(=O)NC3CCN(Cc4ccccc4)CC3)c2)c1	8.2µM*	.	10µM*	.	7%	-16%	?	-28%	?	5%
COc1ccc(S(=O)(=O)NCc2ccc3c(c2)CCN3C(C)=O)cc1OC	.	.	-18%	.	0%	-23%	.	.	.	.
CCOc1ccc(NC(=O)Cn2nc(SC)c(S(=O)(=O)c3ccccc3)c2N)cc1	-7%	i	-29%	-14%	-2%	-1%	.	.	.	.
CC(=O)Nc1ccc(Oc2ccccc2)cc1	11%	i	9%	6%	0%	2%	.	.	.	.
CCC(C)NS(=O)(=O)c1ccc(NC(=O)C(Sc2ccccc2)c2ccccc2)cc1 (centres undefined)	?	?	13µM*	?	?	-25%	?	?	?	53%
